# LmPK inh – qHTS Assay for Inhibitors of Leishmania Mexicana Pyruvate Kinase (LmPK) | purified LmPK, Kinase-Glo ATP luminescence, 1 h | Potency, µM (series often up to 57.5 µM), usual class: inhibitors | 0.37% of 290,000 active | AID 1721, 2009
#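 qHTS format; LmPK 0.1 nM; substrates PEP 0.5 mM and ADP 0.1 mM. One-hour room-temperature incubation, then coupled luciferase luminescence; 0.5 nM enzyme wells mark activation.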
# TbPYK inhibitor – qHTS of Trypanosoma Brucei Inhibitors | TbPYK enzyme, Kinase-Glo Plus ATP luminescence, 45 min | Potency, µM (titrated, usually from 76.8 µM), hits mostly inhibitors | 0.12% of 410,000 active | AID 624173, 2012; also: nearly all actives have a fitted effect of over 50% in size
#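 Enzyme and substrate buffer are dispensed first and compound is pin-transferred. ADP at 130 uM final then starts the reaction, which runs 45 min at room temperature. Detection reagent is added for 10 min before luminescence is imaged.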
# Cycloheximide cs – Cycloheximide Counterscreen for Small Molecule Inhibitors of Shiga Toxin. cell reporter, cycloheximide protein synthesis inhibition counterscreen. max response, %. 12% of 300,000 active. AID 2314, 2010; in the data active = max response mostly above about 13%, no sharp cut-off; inactive = mostly below about 14%; also: read at 38.3 µM for the half of the compounds with a filed dose
# FBPA Giardia inh – qHTS Assay for Inhibitors of Fructose-1,6-bisphosphate Aldolase from Giardia Lamblia. purified Giardia FBPA. Potency, µM (top dose mostly 59.6 µM), most hits filed as inhibitors. 0.71% of 290,000 active. AID 2451, 2010; also: nearly all actives have a fitted effect of over 55% in size
# Target sequence (A8B2U2 whole entry, looked up): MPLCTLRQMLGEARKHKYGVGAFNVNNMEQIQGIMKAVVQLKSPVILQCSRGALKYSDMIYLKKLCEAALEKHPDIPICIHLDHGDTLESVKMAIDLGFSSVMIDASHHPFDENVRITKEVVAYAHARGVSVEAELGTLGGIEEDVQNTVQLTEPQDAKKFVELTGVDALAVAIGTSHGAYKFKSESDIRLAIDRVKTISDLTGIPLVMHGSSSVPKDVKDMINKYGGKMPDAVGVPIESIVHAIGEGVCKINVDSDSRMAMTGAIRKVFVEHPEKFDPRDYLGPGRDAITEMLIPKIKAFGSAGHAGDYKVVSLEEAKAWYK
#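 Giardia FBPA (40 nM reagent) was preincubated 10 min at RT with compound (up to 57.5 uM final), then substrate plus GAPDH/TPI/NAD/arsenate coupling system with diaphorase/resazurin was added; resorufin fluorescence (525/598 nm) was read after 20 min.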
# RE007 growth inh – qHTS Assay for Inhibitors of the HIV-1 protein Vpr; S. pombe RE007 Vpr strain, BacTiter-Glo ATP luminescence, 24 h; AID 651644, 2012; 0.21% of 360,000 active; Potency, µM (highest dose often 92.2 µM), most hits filed as inhibitors; active = well fitted falling curve with a large enough effect; inconclusive = small, poorly fitted or top-dose-only effect; inactive = no such curve, though single readings can be large or run the other way; also: nearly all actives have a fitted effect of over 50% in size
#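 Fission yeast RE007 carrying one integrated HIV-1 vpr copy, seeded at OD 0.01 in PMG+AL medium with 23 nL pinned compound. Grown 24 h at 30 degrees; viability read by BacTiter-Glo luminescence after 5 min.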
# Shiga toxin inh – A qHTS for Small Molecule Inhibitors of Shiga Toxin. inhibition, % at 38.7 µM. AID 2315, 2010. Vero cells, Shiga toxin protein synthesis inhibition reporter. 9.2% of 290,000 active; in the data active = inhibition mostly above about 28%, no sharp cut-off; inactive = mostly below about 43%
# Hits are given with their value; i = inactive; ? = inconclusive; nt = not tested or not shown; + = active, no number; [ ] = remark or other dose. This is one part of a sample in which hits are shown more often than they occur. Unless noted, calls follow the shape of the dose curve; as a rule, active = well fitted curve in the direction sought with a large enough effect; inconclusive = small, poorly fitted or top-dose-only effect, or another doubt; inactive = no such curve, though single readings can be large; an effect the other way counts as inactive or inconclusive.
SMILES,LmPK inh,TbPYK inhibitor,Cycloheximide cs,FBPA Giardia inh,RE007 growth inh,Shiga toxin inh
COc1cc(/C=C2\C(=N)N3N=CSC3=NC2=O)ccc1OS(=O)(=O)c1ccccc1[N+](=O)[O-],i,i,i,i,i,i
O=c1c(Cl)c(N2CCN(c3ccc(F)cc3)CC2)cnn1-c1nc2ccccc2s1,i,i,39,i,i,75
CCN(C(=O)CSc1ncccc1C(=O)Oc1cccc([N+](=O)[O-])c1)c1cccc(C)c1,i,i,i,i,nt,i
CCCCN1CC(N2CCN(CCN(C)C)CC2)CS1(=O)=O (configuration not stated),nt,i,nt,nt,i,nt
CCc1nnc(NC(=O)C2Cc3ccccc3CN2S(=O)(=O)c2cccs2)s1 (configuration not stated),i,i,43.3,i,i,48.8
O=C(ONC1=NCCCCC1)c1cccc([N+](=O)[O-])c1,i,i,i,i,i,i
COc1ccc(N)c2c1C(=O)c1ccccc1C2=O,?,i,51,i,?,60
O=C(CC1N=C2c3ccccc3N=C(SCC(=O)Nc3cccc(Cl)c3)N2C1=O)NCc1cccs1 (configuration not stated),nt,i,nt,nt,nt,nt
O=C(Nc1nnc(COc2ccccc2)s1)c1ccco1,i,i,i,i,i,i
COc1cccc(/C=N\NC(=O)Cn2nnc3ccccc32)c1O,i,i,27,i,i,76
CCCOc1ccc(CNC(=O)Cn2ncc3ccccc32)cc1,i,i,34,i,i,59
COc1cccc(/C=C2\CCc3ccccc3C2=O)c1,16µM,?,44,i,nt,60
CC1CCCCN1Cc1c(O)ccc2c(=O)c(-c3nc4ccccc4s3)coc12 (configuration not stated),i,i,28,i,i,61
CN(C)c1ccc2c(c1)N=C(c1ccco1)OP2(=S)N1CCOCC1 (configuration not stated),i,?,31,i,?,77
COc1ccc2c(c1)-c1nc(NC(=O)c3ccc(OC)c(Br)c3)sc1CC2,nt,i,nt,nt,nt,nt
O=C(CSc1nc2ccccc2s1)N/N=C/c1ccc(C(=O)O)cc1,i,i,i,i,i,i
CCC1S/C(=N/N=C/c2cccs2)NC1=O (configuration not stated),i,i,i,i,i,i
O=C(CSc1nc2[nH]ncc2c(=O)n1-c1ccccc1Br)NCc1ccccc1Cl,i,i,i,i,i,i
O=C(Nc1cccc(-c2cn3ccccc3n2)c1)C1CC1,i,i,34.5,i,i,45.8
Cc1cc(Cl)c2oc(C(=O)N(CCO)Cc3ccccc3)c(C)c2c1,i,i,20.6,i,i,64.3
CN(C)c1ccc(-n2cccc2/C=C/[N+](=O)[O-])cc1,i,i,i,i,?,i
O=C(Nc1ccc2c(c1)OCO2)C1CC(c2ccccc2O)=NO1 (configuration not stated),i,i,+,i,i,i
CC(=O)Nc1nc(-c2ccc(Cl)cc2)ns1,i,i,64,i,i,+
CC(=O)OC[C@@H]1O[C@H](CCO/N=C(\C)CCC(=O)OC[C@@H]2O[C@H](C#Cc3ccccc3)C=C[C@@H]2Oc2ccc(C)cc2)C=C[C@@H]1OC(C)=O,nt,nt,nt,i[12.9 µM],nt,nt
COC(=O)Cc1c(C)c2ccc(OC(C)C)cc2oc1=O,i,i,48,i,i,96
SMILES,LmPK inh,TbPYK inhibitor,Cycloheximide cs,FBPA Giardia inh,RE007 growth inh,Shiga toxin inh
C/C(=N\Nc1ccc([N+](=O)[O-])cc1)c1ccc(N)cc1,i,i,34,i,i,68
Cc1ccc(C(=O)c2coc3c2C(=O)C(=O)c2ccccc2-3)cc1,i,i,32.2,2.81µM,?,42.4
CCCCC(=O)OCC(=O)c1[nH]c(C)c(C(=O)OCC)c1C,i,i,31,i,i,84
Cc1ccc(CNC(=O)CN2N=C(c3ccccc3)CCC2=O)cc1,nt,i,nt,nt,nt,nt
Cc1cc(C)c2c(CN3CCCCC3)cc(=O)oc2c1,i,i,11,i,i,i
CN(c1ccccc1)c1ccc(/C=N/NC(=O)CC#N)cc1,i,i,28.5,i,i,58.1
CCc1ccc(NC(=O)N(C2CCC(C)CC2)C2CCN(C(C)=O)CC2)cc1 (configuration not stated),i,i,31,i,i,67
O=C(NCC1CCCO1)c1cc(-c2ccccc2)on1 (configuration not stated),i,i,40,i,i,129
CC(C)CC(=O)Nc1nnc(SCC(=O)Nc2nccs2)s1,i,i,i,i,i,i
COc1ccccc1/C=C/C(=O)/C=C/c1ccccc1O,i,i,99.4,i,i,139.2
O=C(CC1SC(=O)N(c2ccccc2)C1=O)Nc1ccc(Cl)cc1 (configuration not stated),i,i,14,i,i,i
Cc1cccc(S(=O)(=O)NC(=O)C2(C)CCN2C(=O)Cc2ccc(-c3ccccc3)cc2)c1 (configuration not stated),nt,i,nt,nt,i,nt
O=C(Cc1ccccc1)NCCSCc1ccco1,i,i,i,i,i,i
O=c1[nH][nH]c(=O)c2nc(Nc3ccccc3)ncc12,nt,i,nt,nt,i,nt
Cc1n[nH]c(C)c1N1C(=O)c2cccc3c(N4CCCCCC4)ccc(c23)C1=O,i,i,i,i,i,i
O=c1oc(Nc2ccc(F)cc2)nc2ccccc12,i,i,16.8,i,?,81.2
CCCn1c(SCC(=O)Nc2ccc(S(=O)(=O)N(C)C)cc2)n[nH]c1=O,i,i,i,i,i,i
CSc1cccc(NC(=O)c2ccc(CN3CCc4ccccc4C3)cc2)c1,i,i,i,?,i,i
C[C@@H]1C[C@@H]2[C@H]([C@H]3C=C(COC(=O)c4ccccc4)[C@@H](O)[C@]4(O)[C@@H](O)C(OC(=O)c5ccccc5)=C[C@@]14C3=O)C2(C)C,nt,nt,i,i,nt,24
Cc1ccc(N=Nc2ccc(O)c3ncccc23)cc1C,i,i,28.0,i,i,99.9
Cc1cc(CNC(=O)c2cc(-c3ccccc3)nc3ccccc23)nn1C,i,i,i,i,i,i
c1ccc2c(NC3CC3)nc(-c3ccoc3)nc2c1,nt,nt,nt,i,nt,nt
Cc1cccc(CN2CCc3nc(N4CCN(c5ccccn5)CC4)ncc3C2)c1,nt,i,nt,nt,nt,nt
COc1ccc(/C=C2/SC(=S)N(CC(=O)O)C2=O)cc1OCc1ccc(Cl)cc1,i,i,33,i,i,42
CCCCCCCCCCCCC[N+](C)(C)Cc1ccccc1,nt,nt,nt,i,nt,nt
SMILES,LmPK inh,TbPYK inhibitor,Cycloheximide cs,FBPA Giardia inh,RE007 growth inh,Shiga toxin inh
O=C(N/N=C/c1c(Cl)cccc1Cl)c1cccc(F)c1,i,i,i,i,i,i
Cc1ccc(C)c(CN2C(=O)c3ccccc3S(=O)(=O)c3ccc(C(=O)N4CCCCC4)cc32)c1,nt,i,nt,nt,nt,nt
CN(C)C(CNC(=O)c1ccc(Br)cc1)c1ccco1 (configuration not stated),i,i,i,i,i,i
CCOC(=O)Nc1ccc2nc3n(c(=O)c2c1)CCCCC3,i,i,31,i,i,45
CCOC(=O)C1(CC2CCCCO2)CCN(Cc2c(C)cc(C)cc2-n2cccn2)CC1 (configuration not stated),i,i,i,i,i,i
O=C(Nc1cccnc1)c1cc2cc(Br)ccc2o1,i,i,22,i,i,nt
COc1cccc(C(=O)N/N=C/c2ccc(OC)c(COc3ccccc3C(N)=O)c2)c1,i,i,57,nt,i,109
O=C(NCc1ccc(Cl)cc1)c1ccc(OCC2CCCO2)cc1 (configuration not stated),i,i,i,i,i,i
CO[C@@H]1COC(=O)CCC[C@@H](C)[C@H](OC)COC(=O)CCC[C@H]1C,nt,nt,nt,i[12.9 µM],nt,nt

# Assay outcomes (PubChem BioAssay)
